# Peg3 prom inh: reduces Peg3 promoter-driven luciferase expression in HeLa | HeLa PEG-Prom luciferase reporter, luminescence, overnight | inhibition, % at 20 µM | 1.7% of 360,000 active | AID 588405;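 active = inhibition of at least 50% at 20 µM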
# KKLEB cytotox: reduces viability of KKLEB cystic fibrosis airway cells. 0.36% of 360,000 active. activity change (cytotoxicity), % at 5 µM. KKLEB CF airway cells viability, ATPlite luminescence, overnight; stronger effect = lower value; cells stimulated with P. aeruginosa culture filtrate. AID 602141;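 active = corrected activity change at or below -50% at 5 µM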
# TWEAK-Fn14 inh: TWEAK-Fn14 signaling inhibition; 2% of 360,000 active; TWEAK-stimulated Fn14 reporter cells, luciferase luminescence, 8 h; inhibition, % at 10 µM; AID 1159606; in the data active = inhibition above about 50%
# HIF-2a inh: blocks HIF-2a reporter activity; AID 624352; 0.72% of 360,000 active; 786-0 RCC cells HIF-2a reporter, luciferase luminescence, overnight; inhibition, % at 18.8 µM;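 active = inhibition of the luminescence signal of 40% or more relative to plate controls, in a single-dose primary screen at 18.75 µM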
# CF NFkB inh: blocks PAF-induced NF-kB reporter in cystic fibrosis cells | KKLEB NF-kB-GFP reporter, GFP fluorescence overnight | inhibition, % at 5 µM | 0.86% of 360,000 active;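 active = at least 50% inhibition at 5 µM, scaled per plate between neutral and stimulator controls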;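 note: PAF is a Pseudomonas aeruginosa culture filtrate used as stimulus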
# TROY NFkB inh: inhibitors of TROY-dependent NF-kB signaling. Q293 LMP1-TROYcd NF-kB luciferase reporter, 4 h. inhibition, % at 10 µM. 0.98% of 360,000 active. AID 1347056;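 active = compounds whose plate-normalised and pattern-corrected inhibition of the luciferase reporter signal at the single screening dose is 50% or more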
# A number is an active result; 0 = inactive; - = no result shown. Only some compounds are listed: those with a hit (about 4% of all), similar ones and a draw of the others.
SMILES,Peg3 prom inh,KKLEB cytotox,TWEAK-Fn14 inh,HIF-2a inh,CF NFkB inh,TROY NFkB inh
O=C(N/N=C/c1ccccc1O)C1CC(=O)N(c2ccc(F)cc2)C1 (centres undefined),52,0,0,0,0,0
COC(=O)C1=CN(c2cccc(OCc3ccccc3)c2)C(N)=C(C#N)C1c1cccc(F)c1 (centres undefined),-,-,-,0,-,-
Cc1ccc(S(=O)(=O)N2CCC(C(=O)N/N=C/c3cccnc3)CC2)cc1,51.5,0,0,0,0,0
COc1ccc(C2c3sc(=O)[nH]c3SC3C(=O)N(c4ccccc4)C(=O)C32)cc1 (centres undefined),0,0,0,0,0,0
O=C(C[C@H]1C/C=C\C[C@H](NC(=O)OCC2c3ccccc3-c3ccccc32)C(=O)O[C@H](c2ccccc2)CNC1=O)N[C@H](CO)Cc1ccccc1,87.5,-95.5,0,0,86.5,0
N#C/C(=C\C=C\c1ccccc1)C(=O)NCc1ccco1,52.7,0,0,0,0,0
S=C(N/N=C/c1ccc2ncccc2c1)Nc1cccnc1,0,0,56,0,0,0
O=C(O)CCC(=O)c1ccc2c(c1)OCCO2,0,0,0,0,0,0
O=C([C@H]1O[C@@H](n2ccc(=O)[nH]c2=O)[C@H](O)[C@@H]1O)N1CCC(F)(F)CC1,0,0,0,0,0,0
COc1ccc(C(=O)c2sc(Nc3ccccc3)nc2N)cc1OC,78,0,54,0,0,0
O=C(CSc1cccc[n+]1[O-])NN(c1ccccc1)c1ccccc1,0,0,83,0,0,0
Cc1cccc(Nc2nc(NCc3ccco3)c3ccccc3n2)c1,84.9,0,85.8,0,0,0
COc1ccc(C(NC(C)=O)c2cc(Cl)c3cccnc3c2O)cc1OC (centres undefined),0,0,0,0,0,0
COCc1cc(C)nc(OCC(=O)N/N=C/c2ccc(-c3cc([N+](=O)[O-])ccc3Cl)o2)c1C#N,54,0,0,0,0,0
Cc1nn(-c2ccccc2)c(C)c1/C=N/NC(=O)c1cc(C(C)(C)C)[nH]n1,0,0,0,0,0,0
COc1ccccc1NS(=O)(=O)c1cccc(NC(=O)Nc2cccc(Cl)c2)c1,0,0,81.2,0,0,51.0
CC(C)Cc1nc(Cl)c(C#N)c2c1CCCC2,0,0,0,0,0,0
Cc1cccc(OCCCCn2c(CO)nc3ccccc32)c1,0,0,0,0,0,0
N#C/C(=N\Nc1ccccc1)C(N)=S,0,0,0,0,0,0
O=C(c1cc(-c2ccc(Cl)c(Cl)c2)on1)N1CCOCC1,0,0,0,0,0,0
CCc1nn2cc(C(=O)c3cc(Cl)ccc3O)cnc2c1-c1ccc(F)cc1,0,0,64,0,0,65
CC(C)OC(=O)c1ccc(NCc2cc(O)ccc2O)cc1,0,0,101,0,72,0
Cn1c(COc2ccccc2O)[n+](C)c2ccccc21,0,0,0,0,0,0
CC(C)(CNC(=O)c1cccc(S(=O)(=O)Nc2ccc(SC(F)F)cc2)c1)N1CCOCC1,0,0,0,0,0,0
CC(C)[C@H](NC(=O)c1ccccc1)C(=O)OCC(=O)Nc1ncc(Cl)cc1Cl,0,0,0,0,0,0
SMILES,Peg3 prom inh,KKLEB cytotox,TWEAK-Fn14 inh,HIF-2a inh,CF NFkB inh,TROY NFkB inh
CCOc1ccc(NC(=O)CCN2C(=S)NC(C)(C)CC2C)cc1 (centres undefined),0,0,94,0,0,0
COc1cccc(/C=C2\SC(=S)N(CCCC(=O)NC3=NCCS3)C2=O)c1,0,0,0,87,0,0
O=C(N/N=C/c1ccc(-c2cccc(C(F)(F)F)c2)o1)c1ccccc1Br,0,0,59.0,0,0,65.5
N#CCSc1n[nH]c2nc3c(c(=O)n12)C1(CCCCC1)Cc1ccccc1-3,0,0,0,0,0,50
O=C1c2ccccc2CCCC12N=NCC2c1cccc2ccccc12 (centres undefined),0,0,0,0,0,0
O=C(CN1CCCCC1)NC(=O)NC1CCCC1,0,0,0,0,0,0
O=C(CCSc1nc(-c2ccco2)cc(C(F)(F)F)n1)NCC1CCCO1 (centres undefined),0,0,0,0,0,-
CCC(=O)NNC(=O)Cc1c(C)n(C(=O)c2ccc(Cl)cc2)c2ccc(OC)cc12,0,0,56.3,0,0,0
CCOC(=O)c1sc(Nc2nc3c(OC)cccc3s2)cc1C,77.3,0,0,0,0,0
C=CCn1cc(/C=N/Nc2nc3ccccc3[nH]2)c2ccccc21,0,0,53.0,0,0,0
Cc1ccc(CN(C(=O)c2ccc([N+](=O)[O-])cc2)C2CCS(=O)(=O)C2)o1 (centres undefined),0,0,0,0,0,0
O=C(CSc1nc(O)cc(=O)n1-c1ccc(Cl)c(Cl)c1)Nc1ccc(Cl)cc1Cl,0,0,0,0,0,0
C=CCNC(=O)c1cc(-c2ccncc2)nc2c(C)cc(C)cc12,0,0,0,0,0,84.2
O=C(O)c1cc2c(s1)-c1ccccc1CC2,0,0,0,0,0,0
c1ccc(N2CCN(c3ncnc4scc(-c5cccs5)c34)CC2)cc1,0,0,64.3,0,0,0
Cc1ccc(SCc2cc(=O)[nH]c(/N=C(\N)Nc3ccccc3Sc3ccccc3)n2)cc1,0,0,65.5,0,0,0
CC1CCN(S(=O)(=O)c2ccc3[nH]c(=O)[nH]c3c2)CC1,0,0,0,0,0,0
O=C(NC12CCC(O)C(SC1)/C2=N/O)c1ccccc1 (centres undefined),0,0,83.0,0,0,0
N#CC1=C(N)N2C(=C(C#N)C1c1cccc(Br)c1)Nc1ccccc12 (centres undefined),0,-50,94,0,0,73
COc1ccc(C(=O)Nc2ccc(Cl)c(S(=O)(=O)Nc3ccccc3OC)c2)cc1,0,0,80.5,0,0,52.7
CCSc1n[nH]c2nc3c(c(=O)n12)C1(CCCCC1)Cc1ccccc1-3,0,0,0,0,0,52
COc1ccc(N2CC(C(=O)N/N=C/c3c[nH]c4ccccc34)CC2=O)cc1 (centres undefined),0,0,0,0,0,0
CN(C)S(=O)(=O)c1ccc(NC(=O)c2cc(-c3cccs3)nc3ccccc23)cc1,0,0,0,0,0,88
O=C(COc1ccccc1)NCC(=O)N1CCCC(C(F)(F)F)C1 (centres undefined),0,0,0,0,0,0
O=C(NCCOc1ccc(Cl)cc1)c1ccc2c(c1)OCCO2,0,0,0,0,0,0

# High-throughput results (PubChem BioAssay)
